This note sets out measurements from PubChem BioAssay (NCI).

Molecules are shown by their SMILES. Several values for one entry are separate records, joined by “and”; a condition that tells them apart may be missing. Identical values can stand only once. This is part of a sample that, as a whole, favours compounds with a hit. Of some 83,000 tested, about 20% had one in any assay.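 Step 1: grow cells in 96-well plates. Step 2: add test compound at a single concentration. Step 3: incubate 48 h. Step 4: record percent growth.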 Activity calls are given as the source filed them. Rule for the calls: active = growth percent below 10; inactive = the rest.

Among the test systems are NCI-H23 lung; NCI-H226 lung; NCI-H322M lung; HOP-62 NSCLC; NCI-H460 lung; HOP-92 NSCLC; NCI-H522 lung; A549/ATCC NSCLC; 786-0 renal; COLO 205 colon.
Common to all, as to assay: NCI-60 one-dose screen, 48 h (100 = growth as untreated, 0 = no growth, -100 = all killed)
What all share (conditions): 10 µM unless noted

Take `N=c1ccccn1CCO`: the growth in the assay with NCI-H23 lung was 101% (inactive); with NCI-H226 lung it was 107% (inactive); in the assay on NCI-H322M lung it was 96.7% (inactive); in the assay on HOP-62 NSCLC, 110% (inactive); in the assay with NCI-H460 lung, 114% (inactive); with HOP-92 NSCLC, 96.5% (inactive). Further, the growth with NCI-H522 lung was 114% (inactive); in the assay on A549/ATCC NSCLC, 99.3% (inactive); in the assay on 786-0 renal, 102% (inactive); in the assay with COLO 205 colon it was 110% (inactive).
For `CN1CCN(Cc2ccc(NC(=O)c3cccc(C#Cc4c(N)ncc5ccc(F)cc45)c3)cc2C(F)(F)F)CC1`, the growth is -78.2% (active) in the assay with NCI-H23 lung; 4.59% (active) with NCI-H226 lung; 3.59% (active) in the assay with NCI-H322M lung; -36.4% (active) with HOP-62 NSCLC; -92.3% (active) in the assay with NCI-H460 lung; -49.4% (active) in the assay with HOP-92 NSCLC. Besides, the growth with NCI-H522 lung is -61.1% (active); with A549/ATCC NSCLC, -69.6% (active); in the assay on 786-0 renal, -83.2% (active); in the assay with COLO 205 colon, -59.6% (active).
With `O=C(NCCCN1CCCCC1)c1ccc(-c2nc3ccc4[nH]ncc4c3c3c2CCCC3)cc1`, the growth in the assay with NCI-H23 lung was 49.3% (inactive); in the assay with NCI-H226 lung, 63.8% (inactive); with NCI-H322M lung it was 51.7% (inactive); with HOP-62 NSCLC, 47.6% (inactive); with NCI-H460 lung, 24.9% (inactive); in the assay on HOP-92 NSCLC, 46.2% (inactive). Also, the growth was 42.8% (inactive) with NCI-H522 lung, 26.6% (inactive) in the assay on A549/ATCC NSCLC, 44.3% (inactive) in the assay with 786-0 renal and 60.9% (inactive) in the assay with COLO 205 colon.
Regarding `Cc1nc(Nc2ncc(C(=O)Nc3c(C)cccc3Cl)s2)cc(N2CCN(CCO)CC2)n1`, the growth in the assay on NCI-H23 lung is 46.6% (inactive) and 32.6% (inactive); in the assay with NCI-H226 lung, 31.9% (inactive) and 45.6% (inactive); in the assay with NCI-H322M lung it was 0.803% (active); with HOP-62 NSCLC, 12% (inactive); in the assay on NCI-H460 lung, 74.3% (inactive) and 42.7% (inactive); in the assay with HOP-92 NSCLC, -21.5% (active) and -11.5% (active). Moreover, the growth with NCI-H522 lung was -1.57% (active); in the assay with A549/ATCC NSCLC it was 25.1% (inactive) and 6.75% (active); in the assay on 786-0 renal it was 22.2% (inactive) and 9.13% (active); in the assay with COLO 205 colon, -1.08% (active) and -9.83% (active).
For `O=C1/C(=C/c2cn(-c3ccccc3)nc2-c2ccccc2)SC(=S)N1c1ccc(Cl)cc1`, the growth was 87.5% (inactive) in the assay with NCI-H23 lung; 71.2% (inactive) in the assay on NCI-H226 lung; 64.8% (inactive) with NCI-H322M lung; 52.7% (inactive) with HOP-62 NSCLC; 47.5% (inactive) in the assay with NCI-H460 lung; 43.3% (inactive) in the assay with HOP-92 NSCLC. Further, the growth with NCI-H522 lung was 83.7% (inactive); in the assay on A549/ATCC NSCLC, 68.8% (inactive); in the assay on 786-0 renal it was 85.5% (inactive); in the assay on COLO 205 colon, 111% (inactive).
As to `CCOC(=O)C1=C(C)N=C2SC=C(c3ccc(F)cc3)N2[C@H]1c1cn(-c2ccccc2)nc1-c1ccc(Cl)cc1`, the growth in the assay on NCI-H23 lung is 102% (inactive); in the assay on NCI-H226 lung, 96.4% (inactive); in the assay on NCI-H322M lung, 88.6% (inactive); with HOP-62 NSCLC, 86.8% (inactive); with NCI-H460 lung, 102% (inactive); in the assay on HOP-92 NSCLC, 61.6% (inactive). In addition, the growth was 83.4% (inactive) in the assay with NCI-H522 lung, 77.8% (inactive) with A549/ATCC NSCLC, 87.6% (inactive) in the assay with 786-0 renal and 107% (inactive) with COLO 205 colon.
Consider `CCN(CC)CCOc1ccc(/C(=C(\Cl)c2ccccc2)c2ccccc2)cc1`, for which the growth with NCI-H23 lung was 61.2% (inactive) and 81.6% (inactive); with NCI-H226 lung it was 27.6% (inactive) and 49.4% (inactive); in the assay on NCI-H322M lung, 74.8% (inactive); in the assay with HOP-62 NSCLC, -40% (active) and 61.3% (inactive); in the assay on NCI-H460 lung, 5.92% (active); with HOP-92 NSCLC it was 30.6% (inactive) and 83.7% (inactive). Besides, the growth is 43.9% (inactive) and 98.7% (inactive) in the assay with NCI-H522 lung; 84.8% (inactive) with A549/ATCC NSCLC; -65.1% (active) and 87.8% (inactive) in the assay on 786-0 renal; -74.8% (active) and -60.4% (active) in the assay on COLO 205 colon.
With `O=c1c(/C=C/c2ccco2)nnc2sc(Nc3ccc(Cl)cc3)nn12`, the growth is 96.2% (inactive) in the assay on NCI-H23 lung; 85.4% (inactive) in the assay on NCI-H226 lung; 83.8% (inactive) with NCI-H322M lung; 89% (inactive) in the assay on HOP-62 NSCLC; 101% (inactive) in the assay with NCI-H460 lung; 89.2% (inactive) with HOP-92 NSCLC. The growth with NCI-H522 lung was 90.8% (inactive); in the assay with A549/ATCC NSCLC it was 101% (inactive); with 786-0 renal, 103% (inactive); in the assay on COLO 205 colon, 114% (inactive).
Turning to `C=C1C(=O)O[C@H]2[C@H]1CC/C(COC(=O)NCc1ccc(Cn3c(=O)sn(CCCI)c3=O)cc1)=C\CC[C@@]1(C)O[C@@H]21`, the growth in the assay with NCI-H23 lung was 72.1% (inactive); with NCI-H226 lung it was 77.9% (inactive); in the assay on NCI-H322M lung it was 97.5% (inactive); in the assay on HOP-62 NSCLC, 96% (inactive); in the assay with NCI-H460 lung, 102% (inactive); in the assay on HOP-92 NSCLC it was -29.3% (active). Also, the growth in the assay on NCI-H522 lung was -68.2% (active); in the assay with A549/ATCC NSCLC, 95.5% (inactive); in the assay on 786-0 renal it was 6.22% (active); in the assay with COLO 205 colon, -45.8% (active).
In the case of `CN1Cn2c(ccc2C(F)(F)F)C(=O)CS1(=O)=O`, the growth with NCI-H23 lung is 108% (inactive); in the assay on NCI-H226 lung, 111% (inactive); in the assay with NCI-H322M lung, 104% (inactive); with HOP-62 NSCLC it was 100% (inactive); with NCI-H460 lung, 110% (inactive); with HOP-92 NSCLC, 102% (inactive). In addition, the growth in the assay with NCI-H522 lung was 103% (inactive); with A549/ATCC NSCLC it was 108% (inactive); with 786-0 renal, 96.7% (inactive); in the assay with COLO 205 colon, 116% (inactive).
As for `CN1C(=O)/C(=C/c2ccc(C(=O)Nc3ncc(Cc4ccccc4Cl)s3)cc2)SC1=S`, the growth is 94.6% (inactive) in the assay with NCI-H23 lung; 81.4% (inactive) with NCI-H226 lung; 72.2% (inactive) in the assay with NCI-H322M lung; 74.2% (inactive) in the assay on HOP-62 NSCLC; 79.5% (inactive) in the assay on NCI-H460 lung; 75.1% (inactive) in the assay with HOP-92 NSCLC. In addition, the growth in the assay on NCI-H522 lung is 64.2% (inactive); in the assay on A549/ATCC NSCLC, 72.2% (inactive); with 786-0 renal it was 87.9% (inactive); in the assay with COLO 205 colon, 86.2% (inactive).
As for `COC(=O)/C=C1/SC(=Nc2ccc([N+](=O)[O-])cc2)N(CCc2c[nH]c3ccccc23)C1=O`, the growth in the assay with NCI-H23 lung is 72.7% (inactive); with NCI-H226 lung it was 98.7% (inactive); in the assay with NCI-H322M lung, 98.4% (inactive); with HOP-62 NSCLC, 96.7% (inactive); in the assay on NCI-H460 lung, 92.2% (inactive); in the assay with HOP-92 NSCLC it was 73.2% (inactive). Moreover, the values for the growth with NCI-H522 lung, in the assay with 786-0 renal and in the assay with COLO 205 colon were 53.6% (inactive), 68% (inactive) and 84.6% (inactive), respectively.
